“And” between values parts separate entries of the source, which are not always exact repeats. Equal entries are not always repeated. Results filed as inconclusive are left out. The source made the active and inactive calls.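 How the source made its calls, unless noted: active means percent response above a set limit, the screen-wide mean plus 3 SD (cut at about 130% in these data); inactive means the rest.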
Columns and labels:
[1] = yeast TOR pathway RPL19A-GFP modulators, primary screen, cell-based, S. cerevisiae, multiplex flow cytometry (AID 1862; in the data active means percent of DMSO control GFP below about 86%;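 further: lower values mimic rapamycin by blocking the RPL19A rise seen in DMSO cells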); conditions: S. cerevisiae RPL19A-GFP strain, flow cytometry fluorescence, 3 h; at 10 µM; stronger effect = lower value
[2] = modulators of MEP2-GFP levels in yeast, primary screen, S. cerevisiae, multiplex flow cytometry (AID 1867;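 active means GFP response, as percent of the DMSO control, above the screen-wide mean plus 3 SD, about 139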;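 further: median GFP channel fluorescence of barcode-gated MEP2-GFP cells measured by flow cytometry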); conditions: S. cerevisiae MEP2-GFP strain, 3 h, at 10 µM, stronger effect = higher value, 100% means same as DMSO wells
[3] = modulators of CIT2-GFP expression in yeast, primary screen, S. cerevisiae, GFP fusion, multiplex flow cytometry (AID 1870); conditions: 3 h, at 10 µM, stronger effect = higher value;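 further: barcoded CIT2-GFP strain pooled with four other GFP strains with rapamycin as positive control; median GFP fluorescence per well over plate mean of DMSO wells so 100% = DMSO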
[4] = modulators of LAP4-GFP expression in yeast, primary screen, S. cerevisiae, multiplex flow cytometry (AID 1873;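 active means GFP signal, as percent of the solvent control, above the screen mean plus 3 SD, about 149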); conditions: 3 h, at 10 µM, stronger effect = higher value
[5] = modulators of AGP1-GFP expression in yeast TOR pathway, primary screen, cell-based, multiplex flow cytometry, S. cerevisiae (AID 1887;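 active means GFP signal above the screen-wide mean plus 3 SD, that is over about 124.5% of the solvent control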;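 further: AGP1-GFP fusion strain of S. cerevisiae within a five-strain barcoded multiplex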); conditions: 3 h, at 10 µM, stronger effect = higher value
[6] = inhibitors of CD8+ T cell-vesicle binding, pilot screen, LFA-1/ICAM-1 modulator project, MLPCN validation set, flow cytometry (AID 2523;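 active means response below a set limit, under 55% cells CD8-positive and vesicle-bound, and CD8 cells' 90th-percentile brightness under 279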;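 on vesicle binding response: mean PE anti-B7-1 fluorescence of CD8+ cells relative to row control; 100% = QL9-loaded vesicles with DMSO vehicle in the same plate row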); conditions: 2C mouse CD8+ T cells, at 7 µM, stronger effect = lower value; double positive events: measured here: CD8+/vesicle+ event percentage
[7] = target: Integrin beta-1 (Homo sapiens) + Integrin alpha-4 (Homo sapiens) (UniProt P13612+P05556); assay: inhibition of HUTS-21 binding to VLA-4, pilot screen, VLA-4 allosteric modulator project, U937 cells, HUTS-21 mAb, flow cytometry, validation set (AID 2674;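 active means inhibition above 50%, about 3 SD of the validation set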;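 further: antibody binding induced by the VLA-4 ligand LDV present at three times its Kd; 0% = LDV ligand with antibody and no compound and 100% = antibody without LDV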); conditions: HUTS-21 LIBS mAb binding, at 6.7 µM, stronger effect = higher value, binding induced by LDV ligand
[8] = superoxide lowering in aged yeast cells, pilot screen, validation compound set (AID 2706;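 active means superoxide response below 65% of plate, a cut near 3 SD across the whole screen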;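 further: yeast exposed to compound for one week at 30 degrees C before staining; 100% = mean of all compound wells on the same plate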); conditions: S. cerevisiae aging, superoxide DHE fluorescence; at 10 µM; stronger effect = lower value
[9] = target: Beta-adrenergic receptor kinase 1 (Homo sapiens) (UniProt P25098); assay: GRK2 binders displacing RNA aptamer, biochemical, validation, human GRK2, bead flow cytometry (AID 488806;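 active means aptamer binding inhibition above 30%, about 3 SD of noise from non-fluorescent compounds; inactive means inhibition at or below 30%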); conditions: bead-bound GRK2, FAM-aptamer displacement, at 10 µM, stronger effect = higher value
[10] = target: Beta-2 adrenergic receptor (Homo sapiens) (UniProt P07550); assay: beta2AR agonists driving receptor internalization, pilot screen, cell-based, FAP fluorogen, flow cytometry, validation set (AID 504459;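 active means percent response above 42, roughly 3 SD of non-fluorescent test compounds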;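 further: agonist-driven loss of surface beta2AR via internalization measured by FAP dye flow cytometry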); conditions: Am2.2-beta2AR cells, FAP surface receptor flow cytometry; at 10 µM; stronger effect = higher value
[11] = target: AP-2 complex subunit beta (Homo sapiens) (UniProt P63010); assay: inhibitors of arrestin peptide binding to AP2, pilot screen, biochemical, validation set, GST-AP2 beads, flow cytometry (AID 504541;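 active means inhibition above 54%, about 3 SD of non-fluorescent compounds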;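 further: AP2 carries R879A mutation and is captured from E. coli lysate; bead-bound FITC arrestin peptide fluorescence measuring arrestin peptide binding to AP2; 0% = DMSO wells and 100% = excess unlabeled arrestin peptide control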); conditions: FITC arrestin peptide, at 10 µM, stronger effect = higher value, AP2 beta2 appendage fragment, R879A mutant
[12] = yeast V-ATPase proton transport modulators, S. cerevisiae, pHLuorin, HTS validation (AID 504600; in the data active means response above about 15%;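 further: plate controls were DMSO for no effect and reference compound for full effect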); conditions: S. cerevisiae pHLuorin cytosolic pH, at 10 µM, stronger effect = higher value
[13] = test system: anti-desmoglein-3 scFv antibody binding to human DSG3; assay: inhibitors of anti-DSG3 scFv binding to DSG3, pilot screen, biochemical, validation compound set, bead-based, flow cytometry (AID 588368;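 active means binding below the plate cutoff, the plate median minus 3 SD, with a reading above zero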;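 further: signal is the median channel fluorescence of bead-bound GFP antibody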); conditions: Protein G beads, DSG3-Fc, scFv-GFP binding, at 10 µM, stronger effect = lower value
[14] = inhibitors of fungal efflux pumps CDR1, CDR2, MDR1, pilot screen, validation compound set, multiplex, phenotypic (AID 588506;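 active means efflux inhibition above 0.42, the validation set average plus 4 SD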;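 further: Nile Red retained in cells so higher fluorescence means more efflux inhibition; 0 = negative control wells and 1 = enniatin B 25 µM full block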); conditions: S. cerevisiae pump-expressing triplex, Nile Red efflux flow cytometry; at 10 µM; stronger effect = higher value; the pumps come from Candida albicans
[15] = target: ATP-binding cassette sub-family B member 6 (Homo sapiens) (UniProt Q9NP58); assay: ABCB6 transporter inhibitors, pilot screen, K562-ABCB6 cells, flow cytometry, validation set (AID 588550;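 active means inhibition above the screen-wide mean plus 3 SD, about 51%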;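 further: 0% = DMSO wells and 100% = benzethonium chloride 70 µM positive control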); conditions: K562-ABCB6 porphyrin accumulation, 1 h, at 10 µM, stronger effect = higher value
[16] = promoters of myeloid differentiation in arrested cells, primary screen, cell-based, GFP/MAC1 double positive, flow cytometry, validation set (AID 588685;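 active means differentiation response of at least 50%, scaled between solvent and reference control, from cells with both markers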;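 further: compound exposure lasts four days before antibody staining and flow analysis; 0% = DMSO wells and 100% = 5 µM fulvestrant positive control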); conditions: ER-HoxA9 marrow cells, stronger effect = higher value, normalized: vehicle 0, fulvestrant 100

Chain of Beta-adrenergic receptor kinase 1 (Homo sapiens) (P25098 whole entry, looked up): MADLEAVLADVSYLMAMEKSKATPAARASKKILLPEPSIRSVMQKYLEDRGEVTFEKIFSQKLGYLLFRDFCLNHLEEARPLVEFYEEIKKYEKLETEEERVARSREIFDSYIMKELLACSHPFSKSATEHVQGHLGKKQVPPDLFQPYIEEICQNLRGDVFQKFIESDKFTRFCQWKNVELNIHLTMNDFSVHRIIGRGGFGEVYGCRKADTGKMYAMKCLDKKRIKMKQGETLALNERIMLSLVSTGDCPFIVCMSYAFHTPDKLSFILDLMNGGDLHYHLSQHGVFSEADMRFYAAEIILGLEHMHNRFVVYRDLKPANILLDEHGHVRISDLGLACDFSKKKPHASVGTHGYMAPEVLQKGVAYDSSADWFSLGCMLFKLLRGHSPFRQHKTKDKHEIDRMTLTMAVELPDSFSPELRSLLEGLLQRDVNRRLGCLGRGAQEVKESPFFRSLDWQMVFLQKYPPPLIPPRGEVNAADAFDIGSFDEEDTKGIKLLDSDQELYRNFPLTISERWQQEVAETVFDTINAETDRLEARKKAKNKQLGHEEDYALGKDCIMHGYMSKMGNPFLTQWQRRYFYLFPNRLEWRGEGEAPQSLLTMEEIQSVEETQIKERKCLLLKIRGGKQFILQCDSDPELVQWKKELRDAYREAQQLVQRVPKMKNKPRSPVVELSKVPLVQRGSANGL
Chain of Integrin beta-1 (Homo sapiens) + Integrin alpha-4 (Homo sapiens) (P05556 whole entry, looked up): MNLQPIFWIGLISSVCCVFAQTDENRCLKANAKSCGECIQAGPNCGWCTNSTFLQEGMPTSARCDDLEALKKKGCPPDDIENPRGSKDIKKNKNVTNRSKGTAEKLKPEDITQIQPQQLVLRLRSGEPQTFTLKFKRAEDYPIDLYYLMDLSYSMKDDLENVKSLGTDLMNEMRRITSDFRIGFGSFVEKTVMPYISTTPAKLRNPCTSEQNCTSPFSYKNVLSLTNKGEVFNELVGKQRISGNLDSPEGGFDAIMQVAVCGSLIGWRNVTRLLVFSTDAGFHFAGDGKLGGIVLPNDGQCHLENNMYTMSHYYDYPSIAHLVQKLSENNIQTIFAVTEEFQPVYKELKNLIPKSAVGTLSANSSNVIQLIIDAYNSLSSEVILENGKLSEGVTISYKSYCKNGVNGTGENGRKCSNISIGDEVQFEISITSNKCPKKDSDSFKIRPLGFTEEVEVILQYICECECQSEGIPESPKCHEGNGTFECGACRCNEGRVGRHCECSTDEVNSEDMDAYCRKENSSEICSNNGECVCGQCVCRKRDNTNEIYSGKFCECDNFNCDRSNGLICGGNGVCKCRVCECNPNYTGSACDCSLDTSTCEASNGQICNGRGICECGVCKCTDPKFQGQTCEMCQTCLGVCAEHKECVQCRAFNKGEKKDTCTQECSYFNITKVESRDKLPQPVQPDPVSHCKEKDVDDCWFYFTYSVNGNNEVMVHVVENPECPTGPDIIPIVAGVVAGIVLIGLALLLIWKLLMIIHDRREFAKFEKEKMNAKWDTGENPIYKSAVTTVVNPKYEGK
Chain of Integrin beta-1 (Homo sapiens) + Integrin alpha-4 (Homo sapiens) (P13612 whole entry, looked up): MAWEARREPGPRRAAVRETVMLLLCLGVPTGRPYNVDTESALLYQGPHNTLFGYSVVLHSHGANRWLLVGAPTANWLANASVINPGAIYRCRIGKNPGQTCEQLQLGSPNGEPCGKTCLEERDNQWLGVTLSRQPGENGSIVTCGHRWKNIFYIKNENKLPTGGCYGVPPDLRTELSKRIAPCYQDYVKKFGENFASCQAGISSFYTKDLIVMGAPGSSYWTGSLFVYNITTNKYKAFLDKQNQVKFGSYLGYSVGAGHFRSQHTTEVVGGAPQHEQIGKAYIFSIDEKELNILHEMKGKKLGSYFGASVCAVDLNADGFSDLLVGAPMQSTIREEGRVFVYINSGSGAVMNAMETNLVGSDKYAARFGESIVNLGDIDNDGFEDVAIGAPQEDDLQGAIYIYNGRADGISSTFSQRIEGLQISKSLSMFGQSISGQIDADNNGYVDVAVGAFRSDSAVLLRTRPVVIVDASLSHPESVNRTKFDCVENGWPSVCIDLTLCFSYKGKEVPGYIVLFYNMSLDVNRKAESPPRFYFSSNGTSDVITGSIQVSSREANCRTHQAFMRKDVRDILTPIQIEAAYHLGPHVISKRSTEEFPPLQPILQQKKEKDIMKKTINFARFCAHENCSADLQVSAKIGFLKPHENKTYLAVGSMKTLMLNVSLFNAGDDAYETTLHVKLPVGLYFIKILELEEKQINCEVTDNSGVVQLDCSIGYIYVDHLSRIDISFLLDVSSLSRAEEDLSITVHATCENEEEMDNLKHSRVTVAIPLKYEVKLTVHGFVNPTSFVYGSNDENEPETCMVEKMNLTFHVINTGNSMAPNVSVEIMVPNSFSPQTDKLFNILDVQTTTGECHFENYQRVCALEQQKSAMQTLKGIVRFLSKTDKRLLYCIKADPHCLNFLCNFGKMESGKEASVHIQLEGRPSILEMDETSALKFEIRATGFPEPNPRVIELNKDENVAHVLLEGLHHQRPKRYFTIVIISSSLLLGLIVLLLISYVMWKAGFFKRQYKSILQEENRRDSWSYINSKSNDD
Chain of ATP-binding cassette sub-family B member 6 (Homo sapiens) (Q9NP58 whole entry, looked up): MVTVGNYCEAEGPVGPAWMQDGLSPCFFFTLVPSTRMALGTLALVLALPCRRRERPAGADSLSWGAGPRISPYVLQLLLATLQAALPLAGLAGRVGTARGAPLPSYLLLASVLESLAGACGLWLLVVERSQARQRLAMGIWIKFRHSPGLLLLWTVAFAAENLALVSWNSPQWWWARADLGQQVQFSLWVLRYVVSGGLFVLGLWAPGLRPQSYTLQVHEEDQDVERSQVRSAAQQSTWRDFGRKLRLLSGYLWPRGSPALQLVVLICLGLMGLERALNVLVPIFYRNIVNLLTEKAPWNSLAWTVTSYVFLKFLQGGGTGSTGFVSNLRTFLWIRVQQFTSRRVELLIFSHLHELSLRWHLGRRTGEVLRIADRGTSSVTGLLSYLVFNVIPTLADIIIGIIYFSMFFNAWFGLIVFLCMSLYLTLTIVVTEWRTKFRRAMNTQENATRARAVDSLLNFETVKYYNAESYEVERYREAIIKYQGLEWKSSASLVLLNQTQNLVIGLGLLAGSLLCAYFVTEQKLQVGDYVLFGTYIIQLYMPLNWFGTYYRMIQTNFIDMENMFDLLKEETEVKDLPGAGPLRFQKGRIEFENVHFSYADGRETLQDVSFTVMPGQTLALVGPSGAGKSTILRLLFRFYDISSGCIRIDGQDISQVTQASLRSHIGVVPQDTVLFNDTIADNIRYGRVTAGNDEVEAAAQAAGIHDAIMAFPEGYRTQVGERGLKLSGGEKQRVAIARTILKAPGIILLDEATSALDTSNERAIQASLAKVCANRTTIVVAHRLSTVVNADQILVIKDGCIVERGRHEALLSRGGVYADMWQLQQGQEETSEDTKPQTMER
Chain of Beta-2 adrenergic receptor (Homo sapiens) (P07550 whole entry, looked up): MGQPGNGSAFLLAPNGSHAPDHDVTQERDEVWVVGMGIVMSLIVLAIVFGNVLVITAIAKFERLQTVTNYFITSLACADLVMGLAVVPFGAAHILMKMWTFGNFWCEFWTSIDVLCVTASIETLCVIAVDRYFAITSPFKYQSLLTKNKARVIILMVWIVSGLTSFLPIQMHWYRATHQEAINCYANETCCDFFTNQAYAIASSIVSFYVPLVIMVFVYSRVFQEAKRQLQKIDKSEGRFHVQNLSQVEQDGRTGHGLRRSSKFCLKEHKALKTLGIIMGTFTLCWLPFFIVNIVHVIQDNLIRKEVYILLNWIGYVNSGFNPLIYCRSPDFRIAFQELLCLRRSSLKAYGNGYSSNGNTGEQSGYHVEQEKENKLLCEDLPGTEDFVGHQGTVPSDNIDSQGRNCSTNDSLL
Chain of AP-2 complex subunit beta (Homo sapiens) (P63010 whole entry, looked up, the tested form may be a part, one chain of several): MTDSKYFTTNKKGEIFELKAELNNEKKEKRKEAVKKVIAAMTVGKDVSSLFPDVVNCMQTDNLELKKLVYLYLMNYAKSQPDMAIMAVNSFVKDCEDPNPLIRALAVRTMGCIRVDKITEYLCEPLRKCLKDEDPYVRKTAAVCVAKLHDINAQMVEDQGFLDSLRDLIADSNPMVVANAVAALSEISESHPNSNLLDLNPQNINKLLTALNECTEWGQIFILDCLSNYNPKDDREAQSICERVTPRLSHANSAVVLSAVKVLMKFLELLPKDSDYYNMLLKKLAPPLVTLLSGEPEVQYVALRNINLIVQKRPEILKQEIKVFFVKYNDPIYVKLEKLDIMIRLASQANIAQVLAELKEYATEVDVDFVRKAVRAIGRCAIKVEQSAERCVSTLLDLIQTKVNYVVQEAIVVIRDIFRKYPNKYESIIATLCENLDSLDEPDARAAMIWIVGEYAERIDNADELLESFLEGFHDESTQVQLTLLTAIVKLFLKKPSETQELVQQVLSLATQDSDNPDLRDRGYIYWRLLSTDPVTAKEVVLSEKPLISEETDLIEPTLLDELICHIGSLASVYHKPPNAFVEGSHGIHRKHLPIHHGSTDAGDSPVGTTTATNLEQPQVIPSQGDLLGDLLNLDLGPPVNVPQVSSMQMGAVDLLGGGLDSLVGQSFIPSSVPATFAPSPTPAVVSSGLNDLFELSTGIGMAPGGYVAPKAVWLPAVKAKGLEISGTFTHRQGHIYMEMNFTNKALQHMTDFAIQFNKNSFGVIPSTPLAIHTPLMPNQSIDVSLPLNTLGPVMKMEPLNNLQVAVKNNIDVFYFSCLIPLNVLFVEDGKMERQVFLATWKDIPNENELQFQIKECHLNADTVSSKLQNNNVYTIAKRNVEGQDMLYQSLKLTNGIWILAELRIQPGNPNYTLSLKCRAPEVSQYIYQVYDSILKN

Row | Structure (SMILES) | percent of DMSO control GFP [1] | GFP response vs DMSO [2] | percent response of DMSO control [3] | GFP response vs DMSO [4] | GFP response, % of DMSO [5] | double positive events [6] | vesicle binding response [6] | inhibition [7] | superoxide response (% of plate) [8] | aptamer binding inhibition [9] | response [10] | inhibition [11] | response [12] | binding (% of control) [13] | efflux inhibition (fraction of control) [14] | inhibition [15] | differentiation response [16]
1 | COC(=O)C1=CN(Cc2cccs2)C=C(C(=O)OC)C1c1cccc(Cl)c1 | 103% (inactive) | 107% (inactive) | 98.2% (inactive) | 92.3% (inactive) | 97.2% (inactive) | 61.5% | 186% (inactive) | 14% (inactive) | 103% (inactive) | 5% (inactive) | 9.92% (inactive) | 2.7% (inactive) | -0.61% (inactive) | 99.5% (inactive) | 0.26 (inactive) | 6% (inactive) | 6.49% (inactive)
2 | CC(N=C(NC#N)Nc1ccncc1)C(C)(C)C (stereo not drawn) | 102% (inactive) | 103% (inactive) | 103% (inactive) | 99.1% (inactive) | 100% (inactive) | 59.1% | 97.4% (inactive) | 5.61% (inactive) | 104% (inactive) | 3% (inactive) | -2.47% (inactive) | 0.53% (inactive) | -9.1% (inactive) | 101% (inactive) | 0.09 (inactive) | -10% (inactive) | -1.65% (inactive)
3 | COC(=O)c1sccc1NC(=O)Nc1ccccc1F | 100% (inactive) | 103% (inactive) | 105% (inactive) | 88.2% (inactive) | 101% (inactive) | 69.3% | 197% (inactive) | 5.61% (inactive) | 93.7% (inactive) | -3% (inactive) | 2% (inactive) | -3.3% (inactive) | -6.01% (inactive) | 103% (inactive) | -0.28 (inactive) | 23% (inactive) | 7.13% (inactive)
4 | Cc1nc2ccccc2n1CC(O)Cn1c2ccccc2c2ccccc21 (stereo not drawn) | 90.9% (inactive) | 115% (inactive) | 101% (inactive) | 78.7% (inactive) | 91.9% (inactive) | 62.2% | 174% (inactive) | 4.52% (inactive) | 97.8% (inactive) | 2% (inactive) | 8.04% (inactive) | -4.66% (inactive) | -1.44% (inactive) | 104% (inactive) | 0.19 (inactive) | 9% (inactive) | -1.64% (inactive)
5 | CC(C)CN1CCN(Cc2cccn2-c2ccccn2)CC1CCO (stereo not drawn) | 90.9% (inactive) | 113% (inactive) | 103% (inactive) | 80.3% (inactive) | 95.9% (inactive) | 64.2% | 241% (inactive) | 22.9% (inactive) | 114% (inactive) | -2% (inactive) | -7.51% (inactive) | -9.17% (inactive) | 74.8% (active) | 102% (inactive) | 0.48 (active) | 16% (inactive) | 1.64% (inactive)
6 | CCN(CC)CCNC(=O)c1ccc(NC(C)=O)cc1 | 99.4% (inactive) | 108% (inactive) and 103% (inactive) | 101% (inactive) | 89.4% (inactive) and 90.7% (inactive) | 99.2% (inactive) and 100% (inactive) | 63.2% and 61.4% | 4990% (inactive) and 247% (inactive) | 1.62% (inactive) and -0.45% (inactive) | 100% (inactive) and 103% (inactive) | 3% (inactive) and -3% (inactive) | -11.2% (inactive) and -2.15% (inactive) | -11.4% (inactive) and 6.7% (inactive) | -1.96% (inactive) and 1.62% (inactive) | 95.9% (inactive) and 97.4% (inactive) | 0.02 (inactive) and -0.04 (inactive) | -3% (inactive) and 3% (inactive) | -6.6% (inactive) and 20.8% (inactive)
7 | CC(=O)N(CCC1(c2ccc(C)cc2)CCOC(C(C)C)C1)Cc1ccco1 (stereo not drawn) | 93.9% (inactive) | 108% (inactive) | 116% (inactive) | 82% (inactive) | 96.6% (inactive) | 46.3% | 74.9% (active) | -16.8% (inactive) | 99.9% (inactive) | -4% (inactive) | -3.21% (inactive) | 3.24% (inactive) | -0.03% (inactive) | 99.6% (inactive) | 0.05 (inactive) | 9% (inactive) | -1.64% (inactive)
8 | c1ccc(CNc2ncnc3nc[nH]c23)cc1 | 103% (inactive) | 104% (inactive) | 90.8% (inactive) | 90.1% (inactive) | 97.8% (inactive) | 63.6% | 581% (inactive) | 9.92% (inactive) | 93.5% (inactive) | 6% (inactive) | 1.86% (inactive) | -1.71% (inactive) | -1.37% (inactive) | 94.8% (inactive) | 0.11 (inactive) | 3% (inactive) | 7.09% (inactive)
9 | Cc1cnc(N)c2c(=O)oc3ccccc3c12 | 99.8% (inactive) | 100% (inactive) | 105% (inactive) | 96.6% (inactive) | 95.3% (inactive) | 61.2% | 275% (inactive) | -8.75% (inactive) | 98.8% (inactive) | 4% (inactive) | -6.01% (inactive) | -2.59% (inactive) | -3.82% (inactive) | 97.1% (inactive) | -0.01 (inactive) | -2% (inactive) | -6.6% (inactive)

From PubChem BioAssay
